# Source: PubChem BioAssay
# TRHR enhancer: allosteric enhancers of human TRH receptor | enhancement, % at 2 µM | 0.66% of 360,000 active | TRHR cells, fluo-8 calcium fluorescence, EC20 TRH enhancement | P34981; in the data active = enhancement above about 30%; also: 0% is about no effect
# Target sequence (P34981 whole entry, looked up): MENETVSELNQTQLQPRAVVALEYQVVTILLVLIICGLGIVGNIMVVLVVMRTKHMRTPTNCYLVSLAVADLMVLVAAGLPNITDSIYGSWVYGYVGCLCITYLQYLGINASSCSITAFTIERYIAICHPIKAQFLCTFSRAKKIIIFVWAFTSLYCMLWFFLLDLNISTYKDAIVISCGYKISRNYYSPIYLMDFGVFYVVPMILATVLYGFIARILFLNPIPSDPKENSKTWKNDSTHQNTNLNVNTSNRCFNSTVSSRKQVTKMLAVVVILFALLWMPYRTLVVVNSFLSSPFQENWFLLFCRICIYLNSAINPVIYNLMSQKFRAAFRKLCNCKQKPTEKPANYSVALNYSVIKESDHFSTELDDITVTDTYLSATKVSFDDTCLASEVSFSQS
#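 Enhancer read-out: after compound pinning and an initial kinetic agonist-mode read, an EC20 of TRH (10 nM final) was injected and fluo-8 calcium signal (Ex 480/Em 530) followed at 1 s/cycle for 100 cycles in TRHR-expressing cells.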
# D1 ag: agonists of human D1 dopamine receptor; P21728; HEK293 T-REx D1 cells, calcium flux, agonist mode; activation, % at 2 µM; 1% of 360,000 active; AID 504660; also: 0% is about no effect
#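 Inducible HEK293 T-REx D1 cells, force-coupled to calcium signalling, were plated at 4000 cells/well with tetracycline and held overnight at 30 C. After no-wash calcium dye loading, compound-evoked calcium rise over 180 s flagged agonists.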
# Epigenetic reg: epigenetic control regulation, reporter derepression; 0.2% of 280,000 active; murine LDR cells, GFP reporter derepression, 30 h; AID 1865; Potency, µM (titrated, usually from 53.9 µM), inactives show top-dose GFP activation, usual class: activators; active = well fitted activation curve with a large enough effect; also: potency is read from the fitted curve at half-maximal effect; % of control where 0% means no effect; nearly all actives have a fitted effect of over 60% in size
#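 Murine LDR cells bearing a silenced CMV-driven GFP reporter were exposed to compound for 30 h at 37 C. After PBS washes, GFP-positive cells (20-120 um objects) counted by laser-scanning microplate cytometry.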
# D1 antagonist: human D1 dopamine receptor antagonism. HEK293 TREx D1 cells, calcium flux, dopamine EC80; stronger effect = lower value. 3.2% of 360,000 active. activity change, negative = inhibition, % at 10 µM. AID 504652; in the data active = activity change below about -30%; also: % is scaled to controls: 0 for no effect and ±100 for the full control effect
#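 Inducible Hek293 Trex D1 cells (tetracycline, overnight, 30 C). Calcium dye 30–90 min RT. Antagonist mode: EC80 dopamine added after 180 s compound read.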
# D1 PAM: enhances dopamine response at the human D1 receptor | P21728 | HEK293 TREx D1 cells, calcium flux, dopamine EC20 potentiation | potentiation, % at 10 µM | 0.036% of 360,000 active | AID 504651; in the data active = potentiation above about 30%; also: 0% is about no effect
# TRHR ag: agonists of human TRH receptor; P34981; TRHR cells, calcium flux fluo-8, FDSS agonist mode; activation, % at 2 µM; 0.18% of 360,000 active; AID 493084; also: 0% is about no effect
#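 Read-out: compound-evoked intracellular calcium rise in TRHR cells, fluo-8 dye, kinetic FDSS fluorescence at 1 s/cycle following a 10-cycle baseline. Cells cultured overnight before dye loading (30 min–1.5 h, RT).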
# Numbers without * were called inactive; nt = not tested or not shown; ! = not active in a repeat; [ ] = another dose, or the depositor's remark. An excerpt weighted towards active compounds, which were near 4.6% of everything screened. Rule as the data show it, unless noted: active = activation above about 30%; inactive = the rest.
SMILES,TRHR enhancer,D1 ag,Epigenetic reg,D1 antagonist,D1 PAM,TRHR ag
CCC(C)(C)c1ccc(OCCCC[n+]2ccccc2)c(C(C)(C)CC)c1,0.0,165.8*,3.6%,-3.5,-10.9,-1.3
CC1CCC(C(C)C)C(OCC(O)CNC(C)(C)C)C1 (centres undefined),-2.5,4.5,-0.1%,21.3,4.8,-0.3
CCN(CC(=O)Nc1sc2c(c1C#N)CCCC2)Cc1nc2ccccc2c(=O)[nH]1,-6.1,-4.8,1.0%,-11.9,-1.5,0.0
Cc1ccc2ncc(C(=O)c3ccc(C)c(C)c3)c(S(=O)(=O)c3ccccc3)c2c1,-5.8,3.0,1.4%,10.8,-3.2,0.3
CNCCC(Oc1ccccc1C)c1ccccc1 (centres undefined),nt,nt,2.4%,nt,nt,nt
COC(=O)[C@@H](c1ccccc1Cl)N1CCc2sccc2C1,nt,nt,1.1%,nt,nt,nt
CC(C)CN(C(=O)CSc1nnc(-c2ccco2)o1)c1c(N)n(Cc2ccccc2)c(=O)[nH]c1=O,12.4,-0.4,-4.5%,-38.0*,-6.5,-0.7
O=C(CN1N=C(c2ccc(Cl)cc2)CCC1=O)NCc1ccc(F)cc1,1.8,-1.5,1.2%,15.2,-0.6,-0.2
O=C(Cn1ccc2cc(S(=O)(=O)N3CCCCCC3)ccc21)NCCc1ccccc1Cl,1.5,1.5,-1.6%,-3.5,6.5,0.6
Cc1ccc2nc(-c3ccc(NC(=S)NC(=O)C(C)C)cc3)sc2c1,-2.3,2.3,-0.9%,2.0,-7.0,0.4
O=C(NNc1c(Cl)cccc1Cl)c1c(F)cccc1Cl,-7.6,1.9,7.9%,-34.6*,-7.3,-0.6
Brc1ccc(/C=N/Nc2ccccn2)cc1,-5.1,2.7,5.2%,-2.3,-8.7,0.9
COCCN1C(=O)/C(=C/c2ccc(N3CCCC3)cc2)SC1=S,-4.6,258.2*,3.55µM*,-0.8,-0.1,44.4*
CSc1ccc(S(=O)(=O)NCC(=O)OCC(=O)N2CCC(C)CC2)cc1[N+](=O)[O-],-0.1,1.3,nt,-31.4*,-2.5,-0.2
CCC(=O)NC(/C=C/c1ccccc1)c1cc([N+](=O)[O-])c2cccnc2c1O (centres undefined),31.8*,1.6,6.9%,-1.8,-5.8,0.0
Cc1cc(Cl)c(S(=O)(=O)N2CCCC2)cc1OCC(=O)NC1CCCCC1,-6.7,5.1,7.2%,-12.7,-1.1,-0.4
CCOC(=O)c1cnc2c(C#N)cnn2c1N,36.3*,1.9,-3.5%,5.2,-3.4,0.5
CCOc1ccc(C(=O)NCc2ccc3c(c2)CCN3C(=O)c2ccc(C)cc2)cc1OCC,-6.6,4.6,1.3%,-66.1*,-5.6,-0.1
Cc1ccc2c(c1)C(N1CCN(C)CC1)=Nc1cccnc1N2,nt,nt,-0.1%,nt,nt,nt
COc1ccccc1N1CCN(/N=C\c2sccc2C)CC1,-5.6,5.1,-4.4%,-43.1*,-4.3,-0.4
CCOC(=O)C(=O)Nc1nccs1,1.9,0.3,-3.8%,-33.7*,-3.2,0.4
Cc1ccccc1N1CCN(C2CCCN(C(=O)CN3CCCC3=O)C2)CC1 (centres undefined),-14.3,1.3,nt,18.7,0.8,0.2
CCn1c(-c2cccs2)nc2ccccc21,-1.0,0.8,2.0%,2.7,-1.8,0.4
CCOC(=O)c1c(C)[nH]c(CCC(=O)Nc2cc(C)ccc2OC)c1C,4.9,1.5,9.4%,-10.0,-4.5,0.1
CN(CC(=O)Nc1ccccc1Cl)C(=O)Cn1cc(C(F)(F)F)ccc1=O,-8.1,-1.6,nt,-32.5*,0.1,-0.3
SMILES,TRHR enhancer,D1 ag,Epigenetic reg,D1 antagonist,D1 PAM,TRHR ag
CC1OC(Nc2ccc(N=Nc3ccccc3)cc2)C(O)C(O)C1O (centres undefined),-3.5,30.6*,-0.3%,-10.2,-4.8,0.6
CSCSC1=C(C#N)C(c2ccc(Cl)cc2)C(C(C)=O)=C(C)N1 (centres undefined),-0.7,5.3,0.0%,-30.9*,-13.2,1.2
CCOc1ccc(CNC(=O)Cn2nc(C)c3c(C)n(-c4ccc(C)cc4)nc3c2=O)cc1,-16.6,1.2,-1.6%,-50.3*!,-2.4,-0.7
CC(Sc1ncnc2ccccc12)C(=O)Nc1ccc2c(c1)OCO2 (centres undefined),29.2,6.8,0.0%,-32.8*,-13.3,-0.3
COc1ccc(OCCCCn2c(CO)nc3ccccc32)cc1,-5.2,12.9,nt,-53.5*,-1.8,0.3
CCc1ccc(C2N=C(N)Nc3nc4ccccc4n32)cc1 (centres undefined),5.7,4.0,2.2%,-14.1,-3.2,-1.0
Cc1cc(NS(=O)(=O)c2ccccc2)c(C)c(Cl)c1O,-5.6,43.9*,0.0%,-23.2,-3.7,4.5
CCOc1ccc(CNC(=O)Cn2ccc3cc(S(=O)(=O)N4CCCCC4)ccc32)cc1,5.1,1.4,-0.8%,-34.8*,-1.0,0.0
COC(=O)c1cc(NC(=O)CSc2nnc(N)s2)ccc1Cl,34.0*,1.5,1.1%,10.1,-3.8,0.4
Cc1cc(C)n(-c2ccc(NC(=O)C3CCN(Cc4cnc(C)s4)CC3)cc2)n1,1.3,1.0,nt,2.8,-1.1,-0.2
C[C@]12CCC(=O)C=C1CC[C@@H]1C2[C@@H](O)C[C@@]2(C)[C@H]1CC[C@]2(O)C(=O)CO (some centres undefined),nt,nt,1.1%,nt,nt,nt
COc1ccc(NS(=O)(=O)c2cc(Br)cc3c2N(C(=O)C2CC2)CC3)cc1OC,49.5*,-0.2,10.5%,16.1,-2.7,-0.5
O=c1c(O)c(-c2ccccc2)oc2ccccc12,nt,nt,11.9%,nt,nt,nt
OCC1(Cc2cccc(C(F)(F)F)c2)CCN(Cc2cc3ccccc3o2)CC1,-3.1,10.5,5.6%,8.1,-0.6,1.0
